Source: PubChem BioAssay (NCI)
This is part of a sample that, as a whole, favours compounds with a hit. Of some 83,000 tested, about 20% had one in any assay.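 Method: cells in 96-well plates; compound added at one concentration; 48 h incubation; percent growth measured; values under 10 scored active.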 Unmarked numbers belong to inactive results. The source made the active and inactive calls.

Assays:
Test in all cases: NCI-60 one-dose screen, 48 h (100 = growth as untreated, 0 = no growth, -100 = all killed)
Details in all cases: 10 µM unless noted
DU-145 prostate = tested on: DU-145 prostate
K-562 leukemia = tested on: K-562 leukemia
MALME-3M melanoma = tested on: MALME-3M melanoma
MDA-MB-231 breast = tested on: MDA-MB-231 breast
RXF 393 renal = tested on: RXF 393 renal
SF-268 CNS = tested on: SF-268 CNS
SF-295 CNS = tested on: SF-295 CNS
SF-539 CNS = tested on: SF-539 CNS
UACC-257 melanoma = tested on: UACC-257 melanoma
M14 melanoma = tested on: M14 melanoma
HCT-15 colon = tested on: HCT-15 colon
HT29 colon = tested on: HT29 colon
SNB-75 CNS = tested on: SNB-75 CNS
SNB-19 CNS = tested on: SNB-19 CNS
U251 CNS = tested on: U251 CNS
PC-3 prostate = tested on: PC-3 prostate
SK-MEL-5 melanoma = tested on: SK-MEL-5 melanoma
UACC-62 melanoma = tested on: UACC-62 melanoma
LOX IMVI melanoma = tested on: LOX IMVI melanoma
SK-MEL-28 melanoma = tested on: SK-MEL-28 melanoma

Row | SMILES | growth (DU-145 prostate) | growth (K-562 leukemia) | growth (MALME-3M melanoma) [%] | growth (MDA-MB-231 breast) | growth (RXF 393 renal) | growth (SF-268 CNS) | growth (SF-295 CNS) | growth (SF-539 CNS) | growth (UACC-257 melanoma) [%] | growth (M14 melanoma) | growth (HCT-15 colon) | growth (HT29 colon) | growth (SNB-75 CNS) | growth (SNB-19 CNS) | growth (U251 CNS) | growth (PC-3 prostate) | growth (SK-MEL-5 melanoma) | growth (UACC-62 melanoma) [%] | growth (LOX IMVI melanoma) | growth (SK-MEL-28 melanoma) [%]
1 | Cn1cc(-c2nc(N)nnc2-c2c[nH]c3ccc(Br)cc23)c2cc(Br)ccc21 | 64.8% | 12.2% | 43 | 62.5% | 39.8% | 61.3% | 11.7% | 43.8% | 82.9 | 20.7% | 29.8% | 14.1% | 55.8% | 43.1% | 27.9% | 20.2% | 42.9% | 27.4 | 44% | 60.1
2 | CN1CCN(Cc2ccc(NC(=O)c3cncc(C#Cc4cnc5ccc(N6CCN(C)CC6)nn45)c3)cc2C(F)(F)F)CC1 | -94.2% (active) | -59% (active) | 68.3 | -66.7% (active) | -89.9% (active) | -50.7% (active) | -78.4% (active) | -98% (active) | 101 | -45.8% (active) | -57% (active) | -41.6% (active) | -68.9% (active) | -29.3% (active) | -96.7% (active) | -18.6% (active) | 90.5% | 92.2 | -93.1% (active) | 82
3 | CCNC(=O)N1CCc2cc(OC)c(OCCc3ccc(OC)c(N)c3)cc2C1c1ccc(C)cc1C (stereo not given) | 16.4% | 15.1% | 62.6 | 15% | 7.54% (active) | 26.1% | 16.1% | 13.6% | 49.1 | 16.5% | 10.4% | 3.09% (active) | 41.5% | 30.1% | 17.8% | 29.1% | -7.76% (active) | 24.2 | 6.47% (active) | 42.5
4 | COc1cc(OC)c(S(N)(=O)=O)cc1C(=O)/C=C/c1ccc(Cl)cc1 | 5.02% (active) | 7.15% (active) | 61.4 | 11.5% | -40.4% (active) | 6.79% (active) | 1.14% (active) | 0.148% (active) | 73.6 | 19.9% | -41.6% (active) | 6.08% (active) | 27.1% | 15.8% | 3.73% (active) | 28.2% | 5.34% (active) | 18.6 | -50.4% (active) | 30.5
5 | CC(C)c1ccc(NCc2cn(-c3ccc(C(=O)O)cc3)nc2-c2cc(C(F)(F)F)cc(C(F)(F)F)c2)cc1 | 89.6% | 79.8% | 71 | 91.8% | 97.2% | 88.1% | 98.5% | 83.6% | 94.9 | 86% | 73.7% | 80.9% | 89% | 83.8% | 86.2% | 70.4% | 96% | 81.9 | 91.9% | 93.3
6 | CC(C)(C)CC(C)(C)n1nnnc1C(Nc1nccs1)c1cc2cccc3ccc4cccc1c4c32 (stereo not given) | 107% | 111% | 94 | 97.2% | 119% | 94.8% | 94.9% | 92.7% | 104 | 111% | 94.9% | 104% | 91.5% | 89.9% | 98.1% | 96.9% | 100% | 68.4 | 97% | 101
7 | CC(C)(C)c1ccc(-c2nnc(-c3nc4ccccc4nc3Cl)o2)cc1 | 86.2% | 65.9% | 101 | 90.5% | 88.4% | 42% | 103% | 93.8% | 61.9 | 93.1% | 81.9% | 116% | 96.4% | 95.8% | 98.2% | 92.4% | 98.1% | 72.7 | 90% | 68.4
